Source: PubChem BioAssay (NCATS)
Values joined by “and” are separate entries in the source; they are usually repeats but may differ in a detail not shown here. Equal values may be shown once. Inconclusive results are not listed. Where a structure was tested more than once in an assay, its records may differ in their call. Active and inactive are the calls of the source. Unless noted, calls follow the shape of the dose curve; as a rule, active = well fitted curve in the direction sought with a large enough effect; inconclusive = small, poorly fitted or top-dose-only effect, or another doubt; inactive = no such curve, though single readings can be large; an effect the other way counts as inactive or inconclusive.

Key:
[1] = biological target: Cellular tumor antigen p53 (Homo sapiens) (UniProt P04637); experiment: Primary qHTS for small molecule compounds that upregulate eGFP-tagged delta133p53alpha (in N-terminal) cells. (AID 2060322); details: NCI-H358 eGFP-delta133p53alpha fluorescence, 24 h; activation: stronger effect = higher value; also: nearly all actives have a fitted effect of over 75% in size; also: potency is read from the fitted curve at half-maximal effect;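 as to activation: 0% = DMSO vehicle and 100% = reference activator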
Chain of Cellular tumor antigen p53 (Homo sapiens) (P04637 whole entry, looked up): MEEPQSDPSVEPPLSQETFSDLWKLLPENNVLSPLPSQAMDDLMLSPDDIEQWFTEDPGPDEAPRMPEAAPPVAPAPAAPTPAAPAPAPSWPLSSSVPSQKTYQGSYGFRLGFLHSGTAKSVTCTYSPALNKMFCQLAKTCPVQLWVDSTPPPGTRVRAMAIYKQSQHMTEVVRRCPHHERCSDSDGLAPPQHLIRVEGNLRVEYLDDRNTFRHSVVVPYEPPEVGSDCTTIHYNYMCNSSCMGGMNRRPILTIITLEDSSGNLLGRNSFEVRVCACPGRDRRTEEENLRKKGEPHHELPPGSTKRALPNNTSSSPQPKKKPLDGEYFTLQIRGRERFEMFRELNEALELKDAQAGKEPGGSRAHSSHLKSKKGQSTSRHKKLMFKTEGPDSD
Summary of the method: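 NCI-H358 cells pre-induced 24 h with 10 ng/ml doxycycline to express N-terminal eGFP-delta133p53alpha, then dosed 24 h at 37C without doxycycline; fixed, Hoechst-stained, GFP intensity by laser scanning cytometry, normalized to DMSO (0%) and 57.5 uM 5-azacytidine (100%).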

[2] = biological target: Aldehyde dehydrogenase, mitochondrial (Homo sapiens) (UniProt P05091); experiment: qHTS for Inhibitors of the Aldehyde Dehydrogenase Family (ALDH2) Validation screens (AID 2061302; active = well fitted inhibition curve with a large enough effect; title and protocol of this record describe different tests;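 also: plate controls were DMSO vehicle for no effect and maximal DPI positive control response for full effect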); details: ALDH inhibition qHTS; series mostly up to 42.6 µM
[3] = biological target: Retinaldehyde dehydrogenase 3 (Homo sapiens) (UniProt P47895); experiment: qHTS for Inhibitors of the Aldehyde Dehydrogenase Family (ALDH1A3) Validation screen (AID 2061312); details: ALDH1A3 enzyme inhibition qHTS validation, fluorescence; series mostly up to 84.7 µM; also: % is scaled to controls: 0 for no effect and ±100 for the full control effect; nearly all actives have a fitted effect of over 45% in size
[4] = BET inhibitor-based combinations targeting novel dependencies in MECOM-rearranged (r) AML: SET-2 cell line (AID 2202231); details: SET-2 AML cells viability, CellTiter-Glo luminescence, 48 h; viability: stronger effect = lower value, concentration not given here; also: nearly all actives have a fitted effect of over 35% in size; also: potency is read from the fitted curve at half-maximal effect;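 as to viability: plate controls were DMSO treated cells for no effect and wells without cells for full effect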
Summary of the method: (§1)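 Cells were plated at 500 per well and exposed to an 11-point dose series of each drug for 48 hr. Viability was measured by CellTiter-Glo luminescence, normalized to DMSO and empty-well controls, and summarized as AUC and per-cell-line Z-AUC.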

[5] = BET inhibitor-based combinations targeting novel dependencies in MECOM-rearranged (r) AML: AML-194 cell line (AID 2202237;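 also: plate controls were vehicle wells for no effect and wells without cells for full effect; nearly all actives have a fitted effect of over 40% in size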); details: AML-194 (MECOM-r AML) viability, CellTiter-Glo, 48 h; series mostly up to 46 µM
Summary of the method: as §1

[6] = biological target: Aldehyde dehydrogenase, mitochondrial (Homo sapiens) (UniProt P05091); experiment: qHTS for Inhibitors of the Aldehyde Dehydrogenase Family (ALDH2) Confirmatory screens (AID 2061303; active = well fitted inhibition curve with a large enough effect; title and protocol of this record describe different tests; also: nearly all actives have a fitted effect of over 45% in size; also: potency is read from the fitted curve at half-maximal effect; as to activity change, negative = inhibition: % is scaled to controls: 0 for no effect and ±100 for the full control effect); details: ALDH inhibition qHTS; series mostly up to 45.4 µM
[7] = qHTS for Inhibitors of the Aldehyde Dehydrogenase Family (ALDH1A2, ALDH1A3, ALDH2, ALDH3A1) (AID 2061307); details: ALDH inhibition qHTS; series mostly up to 50.3 µM; also: nearly all actives have a fitted effect of over 50% in size; as to Potency: test system not described further here; potency is read from the fitted curve at half-maximal effect; as to activity change, negative = inhibition: % is scaled to controls: 0 for no effect and ±100 for the full control effect
[8] = biological target: Aldehyde dehydrogenase, mitochondrial (Homo sapiens) (UniProt P05091); experiment: qHTS for Inhibitors of the Aldehyde Dehydrogenase Family (ALDH2) Primary screen (AID 2061308); details: ALDH2 enzyme inhibition qHTS, 1536-well; series mostly up to 56 µM; also: nearly all actives have a fitted effect of over 55% in size; also: potency is read from the fitted curve at half-maximal effect;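 as to activity change, negative = inhibition: plate controls were vehicle for no effect and reference inhibitor for full effect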
[9] = biological target: Retinaldehyde dehydrogenase 3 (Homo sapiens) (UniProt P47895); experiment: qHTS for Inhibitors of the Aldehyde Dehydrogenase Family (ALDH1A3) Confirmatory screens (AID 2061311); details: ALDH inhibition qHTS; series mostly up to 46 µM; also: nearly all actives have a fitted effect of over 60% in size; also: potency is read from the fitted curve at half-maximal effect; as to activity change, negative = inhibition: % is scaled to controls: 0 for no effect and ±100 for the full control effect
[10] = biological target: Retinal dehydrogenase 2 (Homo sapiens) (UniProt O94788); experiment: qHTS for Inhibitors of the Aldehyde Dehydrogenase Family (ALDH1A2) Confirmation screens (AID 2061314); details: ALDH1A2 enzyme inhibition qHTS confirmation; series mostly up to 45.9 µM; also: nearly all actives have a fitted effect of over 65% in size; also: potency is read from the fitted curve at half-maximal effect
[11] = biological target: Retinaldehyde dehydrogenase 3 (Homo sapiens) (UniProt P47895); experiment: qHTS for Inhibitors of the Aldehyde Dehydrogenase Family (ALDH1A3) Primary screen (AID 2061315); details: ALDH inhibition qHTS; series mostly up to 56 µM;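 also: plate controls were DMSO vehicle for no effect and reference inhibitor for full effect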
[12] = biological target: Aldehyde dehydrogenase 1A1 (Homo sapiens) (UniProt P00352); experiment: qHTS for Inhibitors of the Aldehyde Dehydrogenase Family (ALDH1A1) Confirmatory screens (AID 2061316); details: ALDH inhibition qHTS; series mostly up to 47.3 µM; also: nearly all actives have a fitted effect of over 65% in size; also: potency is read from the fitted curve at half-maximal effect; as to activity change, negative = inhibition: % is scaled to controls: 0 for no effect and ±100 for the full control effect
[13] = BET inhibitor-based combinations targeting novel dependencies in MECOM-rearranged (r) AML: MV-4-11 cell line (AID 2202233); details: MV-4-11 AML viability, CellTiter-Glo luminescence, 48 h; series mostly up to 46 µM; also: nearly all actives have a fitted effect of over 45% in size; also: potency is read from the fitted curve at half-maximal effect
Summary of the method: (§2)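 Activity is given as area under the curve and as Z-AUC, mean-centred within each cell line. It comes from 11-point dose curves normalized to DMSO and empty wells. CellTiter-Glo luminescence was read after 48 hr drug exposure of 500 cells/well.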

[14] = BET inhibitor-based combinations targeting novel dependencies in MECOM-rearranged (r) AML: OCI-AML3 cell line (AID 2202232); details: CellTiter-Glo luminescence, 48 h; Potency: OCI-AML3 viability; series mostly up to 46 µM; also: nearly all actives have a fitted effect of over 35% in size; also: potency is read from the fitted curve at half-maximal effect
Summary of the method: as §1

[15] = BET inhibitor-based combinations targeting novel dependencies in MECOM-rearranged (r) AML: HNT-34 cell line (AID 2202234); details: HNT-34 AML viability, CellTiter-Glo luminescence, 48 h; series mostly up to 46 µM; also: nearly all actives have a fitted effect of over 35% in size; also: potency is read from the fitted curve at half-maximal effect
Summary of the method: as §2

[16] = BET inhibitor-based combinations targeting novel dependencies in MECOM-rearranged (r) AML: UCSD-AML1 cell line (AID 2202235); details: UCSD-AML1 AML cells viability, CellTiter-Glo, 48 h; series mostly up to 46 µM;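 also: plate controls were DMSO vehicle wells for no effect and blank wells for full effect; nearly all actives have a fitted effect of over 40% in size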
Summary of the method: as §2

[17] = BET inhibitor-based combinations targeting novel dependencies in MECOM-rearranged (r) AML: AML-191 cell line (AID 2202236; also: nearly all actives have a fitted effect of over 35% in size; also: potency is read from the fitted curve at half-maximal effect); details: AML-191 viability, CellTiter-Glo luminescence, 48 h; series mostly up to 46 µM
Summary of the method: as §1

O=C(CCc1ccc(O)cc1)c1c(O)cc(O)cc1O
inactive: activation [1] 27.3% and 7.98% | Potency [2] | Potency [3] | viability [4] 105% | Potency [5]

CCN(CC)CCOCCOC(=O)C(CC)(CC)c1ccccc1
inactive: activation [1] -4.3% | Potency [6] | Potency [7] | Potency [8] | activity change, negative = inhibition [9] -17.9% [at 0.022 µM] | Potency [3] | Potency [10] | Potency [11] | Potency [12]

COc1cc2c3c(cc4ccccc4c3c1O)NC2=O
active: Potency [9] 14.2 µM
inactive: activation [1] -8.93% | Potency [6] | Potency [7] | Potency [8]

O=c1onc2n1-c1cc(Br)ccc1OC2
inactive: activation [1] -18.5% | Potency [2] | Potency [3]

Cn1ccnc1
inactive: activation [1] -23.6% | Potency [2] | Potency [3]

O=C(CCN1CCN(C(=O)OCc2cc(Cl)cc(Cl)c2)CC1)c1ccc2[nH]c(=O)oc2c1
252 nM (active) and inactive: Potency [10]
inactive: activation [1] 10.1% | Potency [3] | Potency [11] | viability [4] 95.2%
active: Potency [6] 283 nM and 5.62 µM | Potency [7] 0.201 µM | Potency [8] 0.158 µM | Potency [9] 1.42 µM | Potency [12] 0.252 µM | Potency [13] 26.3 µM

COc1cc(O)c2c(c1)C1OC1C[C@H](O)[C@H](O)C(=O)/C=C\C[C@H](C)OC2=O (some centres undefined)
active: Potency [1] 21.3 µM
inactive: Potency [6] | Potency [7] | Potency [8] | Potency [9] | Potency [3]

CC1=NS(=O)(=O)c2cc(Cl)ccc2N1
inactive: activation [1] 19.8% and -34.3% | Potency [2] | Potency [3]

CC12C(=O)OC(=O)C1(C)C1CCC2O1 (centres undefined)
active: Potency [1] 1.69 µM
inactive: Potency [2] | Potency [3]

O=c1c(O)c(-c2ccc(O)c(O)c2)oc2cc(O)cc(O)c12
inactive: activation [1] -2.54% and -9.6% and 3.95% | Potency [2] | Potency [14] | Potency [13] | Potency [15] | Potency [16] | Potency [17] | Potency [5]

NC(N)=NCCC[C@H](NC(=O)c1sccc1NS(=O)(=O)c1cccc2nsnc12)C(=O)O
inactive: activation [1] -11.5% | Potency [6] | Potency [7] | Potency [8] | Potency [9] | Potency [3] | Potency [10] | Potency [11] | Potency [12]

CCCCC1CCN(CCCN2C(=O)CCc3ccccc32)CC1
inactive: activation [1] -5.25% | Potency [6] | Potency [7] | Potency [8] | Potency [9] | Potency [3] | Potency [10] | Potency [11] | Potency [12]

NC(Cc1c[nH]c2ccccc12)C(=O)NC(CCC(=O)O)C(=O)O (centres undefined)
inactive: activation [1] -0.955% | Potency [6] | Potency [7] | Potency [8] | Potency [9] | Potency [3] | Potency [10] | Potency [11] | Potency [12]

COC(=O)[C@@]1(c2ccc(C)cc2)C[C@H]1CN1CCC(O)(c2ccccc2)CC1
inactive: activation [1] 0.477% | Potency [6] | Potency [7] | Potency [8] | Potency [9] | Potency [3] | Potency [10] | Potency [11] | Potency [12]

CN(C)CCCN1c2ccccc2CCc2ccc(Cl)cc21
inactive: activation [1] 5.09% and -16.2% | Potency [2] | Potency [3] | Potency [16] | Potency [5]

OCCN1CCN(CCCN2c3ccccc3Sc3ccc(C(F)(F)F)cc32)CC1
inactive: activation [1] 21.2% and 6.21% and -4.78% | Potency [2] | Potency [16]
active: Potency [4] 20.9 µM | Potency [14] 18.6 µM | Potency [13] 18.6 µM | Potency [15] 18.6 µM | Potency [17] 29.5 µM

O=C(Nc1cc(C(F)(F)F)cc(C(F)(F)F)c1)c1cnc(Cl)nc1C(F)(F)F
active: Potency [1] 30.1 µM
inactive: Potency [6] | Potency [7] | Potency [8] | Potency [9] | Potency [3] | Potency [10] | Potency [11] | Potency [12]

CC[C@H]1OC(=O)[C@H](C)[C@@H](O[C@H]2C[C@@](C)(OC)[C@@H](O)[C@H](C)O2)[C@H](C)[C@@H](O[C@@H]2O[C@H](C)C[C@H](NC)[C@H]2O)[C@](C)(O)C[C@@H](C)CN(C)[C@H](C)[C@@H](O)[C@]1(C)O
inactive: activation [1] -4.2% | Potency [2] | Potency [3]

O=C(c1ccccc1)c1ccc2n1CCC2C(=O)O (centres undefined)
inactive: activation [1] -6.21% and -3.1% | Potency [2] | viability [4] 104% | Potency [14] | Potency [13] | Potency [15] | Potency [16] | Potency [17] | Potency [5]

O=C1/C(=C/c2ccsc2)CC/C1=C\c1cccs1
inactive: activation [1] 14.3% | Potency [2] | Potency [3]

COc1ccc2[nH]cc(CCNC(C)=O)c2c1
inactive: activation [1] 4.42% and -13.4% and -16.3% | Potency [2] | Potency [3] | viability [4] 124% | Potency [14] | Potency [13] | Potency [15] | Potency [16] | Potency [17] | Potency [5]
